SMILES strings stand for the structures. Counter-ions that a name gives are not always drawn. ± gives the standard deviation.

Assay [1] relates to Jurkat. The assay is described as follows: mean cell size (FSC-A) relative to DMSO control (fraction of control); higher = larger cells. The note with it: 48 h. In a few lines:
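Jurkat cells at 600 cells/µl were incubated for 1 h and then treated for 48h with the Enzo Screen-Well FDA Approved Drug Library v2.0 at 25µM, with DMSO at 0.9% (v/v) final. Compounds that reduced counts below 20% of controls were retested in 10-fold dilutions down to 25nM. Cell count and mean cell size, taken as forward scatter area, were measured by flow cytometry relative to solvent-only controls. Each plate carried 6-12 controls, and values are means of 3 biological replicates.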

Assay [2] has as its system Jurkat. Briefly: cell count relative to DMSO control (fraction of control); higher = more cells (less growth inhibition). The note with it: 48 h.

In the assay on Jurkat [1], `COC(=O)[C@@H]1CC2=CC(=O)CC[C@]2(C)[C@@]23O[C@@H]2C[C@@]2(C)[C@@H](CC[C@@]24CCC(=O)O4)[C@H]13` [Eplerenone] (concentration: 25 µM) returned a mean cell size of 1.19 ± 0.035. The same molecule had a cell count in the assay on Jurkat [2] of 0.521 ± 0.06.
The like results for `CN(C)CCC(c1ccc(Br)cc1)c1ccccn1` (centres undefined) [Brompheniramine Maleate] (concentration: 25 µM) were, in that order, 0.946 ± 0.034 and 1 ± 0.14.
The like results for `CC(=O)Nc1nnc(S(N)(=O)=O)s1` [Acetazolamide] (concentration: 25 µM) were, in that order, 1.04 ± 0.061 and 0.755 ± 0.054.
The like results for `CNCC[C@@H](Oc1ccccc1C)c1ccccc1` [Atomoxetine·HCl] (concentration: 25 µM) were, in that order, 0.996 ± 0.05 and 0.81 ± 0.12.
The molecule `NC(=O)NO` [Hydroxyurea] (concentration: 25 µM) returned a mean cell size in the assay with Jurkat [1] of 0.958 ± 0.017. This molecule also showed a cell count with Jurkat [2] of 1.06 ± 0.099.
The like results for `C[C@@H]1C[C@H]2[C@@H]3CCC4=CC(=O)C=C[C@]4(C)[C@@]3(F)[C@@H](O)C[C@]2(C)[C@@]1(O)C(=O)CO` [Dexamethasone] (concentration: 25 µM) were, in that order, 0.917 ± 0.019 and 0.819 ± 0.11.
The molecule `OCCN1C[C@H](O)[C@@H](O)[C@H](O)[C@H]1CO` [Miglitol] (concentration: 25 µM) gave a mean cell size in the assay with Jurkat [1] of 0.994 ± 0.04. The same molecule displayed a cell count with Jurkat [2] of 0.767 ± 0.14.
The like results for `CC1=C(/C=C/C(C)=C/C=C/C(C)=C/C(=O)O)C(C)(C)CCC1` [Tretinoin] (concentration: 25 µM) were, in that order, 0.88 ± 0.031 and 1.02 ± 0.11.
For `CC1CNc2c(cccc2S(=O)(=O)N[C@@H](CCCNC(=N)N)C(=O)N2CC[C@@H](C)C[C@@H]2C(=O)O)C1` (some centres undefined) [Argatroban] (concentration: 25 µM), in that order: 0.938 ± 0.025 and 0.702 ± 0.023.
For `C[n+]1ccccc1/C=N/O` [Pralidoxime Chloride] (concentration: 25 µM), in that order: 1.08 ± 0.037 and 0.959 ± 0.1.
In the assay on Jurkat [1], `CN(C)CCCN1c2ccccc2CCc2ccc(Cl)cc21` [Clomipramine·HCl] (concentration: 25 µM) had a mean cell size of 0.961 ± 0.035. In addition, the cell count with Jurkat [2] was 0.4539 ± 0.0031.
On to `Nc1nc2ccc(OC(F)(F)F)cc2s1` [Riluzole·HCl] (concentration: 2.5 µM), for which, in the assay on Jurkat [1], the mean cell size was determined as 1.01 ± 0.028. The cell count in the assay on Jurkat [2] came to 0.573 ± 0.029.
The molecule `Cc1ccc(NC(=O)c2ccc(CN3CCN(C)CC3)cc2)cc1Nc1nccc(-c2cccnc2)n1` [Imatinib Mesylate] (concentration: 25 µM) showed a mean cell size in the assay on Jurkat [1] of 0.968 ± 0.032. In the assay on Jurkat [2], the cell count was found to be 0.589 ± 0.07.
With `CN(C)CCC[C@@]1(c2ccc(F)cc2)OCc2cc(C#N)ccc21` [Escitalopram] (concentration: 25 µM), the mean cell size in the assay with Jurkat [1] was found to be 1.06 ± 0.039. Besides, the cell count in the assay on Jurkat [2] stood at 0.382 ± 0.085.
For `Cc1ccc(Cl)c(Nc2ccccc2C(=O)O)c1Cl` [Meclofenamate·Na] (concentration: 25 µM), in that order: 0.903 ± 0.031 and 0.293 ± 0.032.
For `C=C(c1ccc(C(=O)O)cc1)c1cc2c(cc1C)C(C)(C)CCC2(C)C` [Bexarotene] (concentration: 2.5 µM), in that order: 0.942 ± 0.017 and 0.955 ± 0.09.
Turning to `CCN(CCO)CCCC(C)Nc1ccnc2cc(Cl)ccc12` (centres undefined) [Hydroxychloroquine Sulfate] (concentration: 25 µM), the mean cell size with Jurkat [1] stood at 0.948 ± 0.013. This molecule showed a cell count in the assay on Jurkat [2] of 1.03 ± 0.11.
The like results for `CCS(=O)(=O)CCn1c([N+](=O)[O-])cnc1C` [Tinidazole] (concentration: 25 µM) were, in that order, 0.992 ± 0.049 and 0.528 ± 0.018.
For `CC1(C)O[C@@H]2C[C@H]3[C@@H]4CCC5=CC(=O)C=C[C@]5(C)[C@H]4[C@@H](O)C[C@]3(C)[C@]2(C(=O)CO)O1` [Desonide] (concentration: 25 µM), in that order: 0.948 ± 0.027 and 0.857 ± 0.014.
The molecule `CC(O)(P(=O)(O)O)P(=O)(O)O` [Etidronate Disodium] (concentration: 25 µM) showed a mean cell size with Jurkat [1] of 1 ± 0.052. Besides, in the assay with Jurkat [2], the cell count turned out to be 0.595 ± 0.17.
For `CC=CC1=C(C(=O)O)N2C(=O)[C@@H](NC(=O)[C@H](N)c3ccc(O)cc3)[C@H]2SC1` [Cefprozil] (concentration: 25 µM), in that order: 0.951 ± 0.035 and 1.06 ± 0.035.
The like results for `Cn1ccnc1S` [Methimazole] (concentration: 25 µM) were, in that order, 0.951 ± 0.011 and 0.842 ± 0.092.

Source of the values: the supplement of paper PMC4709259.
